In PubChem BioAssay AID1671190 (National Center for Advancing Translational Sciences (NCATS), 2021):
The campaign covered roughly 580,000 compounds. About 6,100 (1.1%) were called active. Roughly 15% stayed inconclusive and do not appear here. Shown is part of a subset that was picked to be rich in actives. Values without a mark were called inactive. Calls come from the whole dose curve; as a rule, active = well fitted inhibition curve with a large enough effect; inconclusive = small, poorly fitted or top-dose-only effect, or another doubt; inactive = no such curve, though single readings can be large or run the other way.

Target: Polyunsaturated fatty acid lipoxygenase ALOX12 (Homo sapiens) (UniProt P18054)
Sequence (P18054 whole entry, looked up): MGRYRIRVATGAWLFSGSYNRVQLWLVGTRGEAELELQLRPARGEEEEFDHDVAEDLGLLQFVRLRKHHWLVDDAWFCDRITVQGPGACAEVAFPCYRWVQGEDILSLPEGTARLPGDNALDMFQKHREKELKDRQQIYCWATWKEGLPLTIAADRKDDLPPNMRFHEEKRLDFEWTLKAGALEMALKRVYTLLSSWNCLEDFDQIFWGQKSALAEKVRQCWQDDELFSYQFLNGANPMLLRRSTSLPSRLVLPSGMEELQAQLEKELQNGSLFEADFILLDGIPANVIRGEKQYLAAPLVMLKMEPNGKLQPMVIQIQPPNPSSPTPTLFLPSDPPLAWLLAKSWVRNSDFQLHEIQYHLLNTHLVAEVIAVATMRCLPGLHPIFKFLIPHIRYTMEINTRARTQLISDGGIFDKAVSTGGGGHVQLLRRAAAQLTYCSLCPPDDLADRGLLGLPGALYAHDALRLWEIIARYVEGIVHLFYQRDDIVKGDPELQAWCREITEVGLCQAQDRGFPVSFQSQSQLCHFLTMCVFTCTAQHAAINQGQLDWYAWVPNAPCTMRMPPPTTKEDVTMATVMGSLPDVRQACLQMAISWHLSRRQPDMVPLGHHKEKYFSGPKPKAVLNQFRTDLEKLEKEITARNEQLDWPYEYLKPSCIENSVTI
Experiment: Primary qHTS assay for inhibitors of human arachidonate 12S-lipoxygenase (ALOX12): Round 2
Conditions: purified 12hLO, xylenol orange hydroperoxide absorbance; series mostly up to 108 µM; activity change, negative = inhibition: at the top concentration
Outline: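 Purified human 12hLO at 150 nM in 25 mM Hepes, 0.01% Triton X-100, pH 7.0, preincubated 15 min at room temperature with compound. Reaction started with 40 uM arachidonic acid, 30 min at room temperature. Hydroperoxide measured by Fe-xylenol orange, 573/405 nm absorbance ratio.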
% is set by controls: 0 for no effect and ±100 for the full control effect; potency is the fitted concentration of half-maximal effect.

Structure (SMILES) | activity change, negative = inhibition | Potency
Cc1nc(-c2ccccc2Cl)sc1C(=O)NC1C=CS(=O)(=O)C1 (stereo not drawn) | -16.6% | –
Cc1scc(C(=O)NNC(=S)NCC(C)C)c1C | -23.5% | –
CN(c1ccccc1)c1cc(=O)c2ccnc(Nc3cccc([S+](C)(=O)[O-])c3)c2o1 | – | 56.2 µM (active)
CCOc1c(Br)cc(/C=C/C(=O)c2ccc(OC)c(OC)c2)cc1OC | -4.63% | –
O=C(c1ccccc1F)N1CCC(c2nn(-c3ccc(Cl)cc3)c(=O)[nH]2)CC1 | – | 31.6 µM (active)
CC1(C)N=C(SCc2ccccc2Cl)c2ccccc2N1 | – | inactive
CCOc1ccc(C(=O)N2c3ccccc3NC(=O)C2CC(=O)Nc2cccc(C(F)(F)F)c2)cc1 (stereo not drawn) | -13.4% | –
CN1c2ccc(C=O)c3c(C=O)ccc(c23)N(C)C1(C)C | – | 28.2 µM (active)
Cc1ccccc1Nc1nc(C(=O)NCCCN2CCOCC2)cs1 | 0.395% | –
O=S(=O)(NCCc1nnc2ccc(SCc3ccc(Cl)cc3Cl)nn12)c1ccccc1 | -19.8% | –
COc1ccc(NC(=O)c2cn(-c3ccccc3)nc2SC)cc1 | -7.47% | –
CC(C)CN1CCOC(CNC(=O)N2CCN(S(=O)(=O)c3ccc(C#N)cc3)CC2)C1 (stereo not drawn) | 11.8% | –
COc1cc(Cl)c(C)cc1NC(=O)Cn1nc(-c2cccs2)oc1=O | 65.1% | –
COc1ccccc1-c1cnc(Nc2ccncc2)c2c1CCO2 | 13.2% [at 176 µM] | –
COc1ccccc1-c1nnc(SCC(N)=O)o1 | -10.9% | –
CCN1CCC(O)(/C=C/c2ccc(C)cc2)C(C(=O)/C=C/c2ccc(C)cc2)C1 (stereo not drawn) | – | 50.1 µM (active)
CCN(CC)S(=O)(=O)c1ccc(-c2csc(-c3ccc(OC)c(OC)c3)n2)cc1 | -13.9% | –
CNC(=O)[C@@H](Cc1ccccc1)N1CCC[C@H]1C(=O)N1CCC1 | – | 22.4 µM (active)
O=C(OCc1nc2ccccc2o1)c1ccc2ccccc2c1 | 9.47% | –
O=C(Nc1cnc(-c2cccc(Cl)c2)nc1)c1ccc(F)cc1 | 33.3% | –
N#CC1=C(N)Oc2[nH]c(=S)[nH]c(=O)c2C12C(=O)Nc1ccccc12 (stereo not drawn) | – | 14.1 µM (active)
Cc1nc(C)c(C(=O)N2CCCC(C(=O)NCc3ccccc3)CCNC(=O)CC2)s1 (stereo not drawn) | -1.73% | –
CCCC(=O)C1C(=O)CC(c2ccc(OC)c(OC)c2)CC1=O (stereo not drawn) | 46.2% | –
CCn1nc(C(=O)N(C)Cc2cnn(-c3ccccc3)c2)c2ccccc2c1=O | 44.5% | –
CC(C)CCN1CC2(CCCN(C(=O)c3ccn(C)c(=O)c3)C2)CCC1=O (stereo not drawn) | -3.41% | –
O=C(CCS(=O)(=O)c1ccc2c(c1)CCN2C(=O)C1CC1)Nc1ccc(F)c(F)c1 | -11% | –
FC(F)(F)c1ccc(-n2cn[nH]c2=S)cc1 | 2.96% | –

Structure (SMILES) | activity change, negative = inhibition | Potency
N#CC1(Nc2ccc3c4c(cccc24)CC3)CCCCC1 | – | 31.6 µM (active)
CC1CCCCN1C(C)CNC(=S)Nc1ccc(F)cc1F (stereo not drawn) | -8.73% | –
Cn1c(=O)[nH]c(=O)c2c1nc(SCCO)n2Cc1ccc(Cl)cc1 | -28.4% | –
O=CN1CCN(C(=O)CCC(=O)O)CC1 | – | inactive
Cc1ccc2cc(C(=O)NCc3cccnc3-n3cccn3)c(C)nc2c1 | 7.82% | –
COc1ccc2nc(SC3CC(=O)N(c4ccc(F)cc4)C3=O)nc(C)c2c1 (stereo not drawn) | 0.607% | –
CCN(Cc1nc2ccccc2c(=O)[nH]1)C(=O)Cc1csc(-c2ccc(C)cc2C)n1 | 3.87% | –
CCOC(=O)C(NS(=O)(=O)c1ccc(C)cc1)(C(F)(F)F)P(=O)(OCC(C)C)OCC(C)C (stereo not drawn) | – | 39.8 µM (active)
CCCN(C)C(=O)CCC[C@H]1NC[C@@H]2C[C@H]1CN(Cc1ccccc1)C2 | -0.277% | –
CCc1c(C(=O)O)csc1C | 4.31% | –
CN(Cc1cccs1)C(=O)C1CCC1 | 6.4% | –
O=C(CSc1nncn1-c1ccccc1F)Nc1ccccc1C(=O)Nc1ccccc1 | 14% | –
Cc1nn2c(c1-c1ccnn1C(C)C)N(C(=O)c1ccc(Oc3ccccc3)cc1)CCC2 | 51.4% | –
CCNC(=O)[C@@H]1CCCN1[C@@H](C(=O)NC)c1ccccc1OC | 31.9% [at 176 µM] | –
Cc1[nH]c2ccccc2c1/C=N/c1sc2c(c1C#N)CCC(C)C2 (stereo not drawn) | – | 22.4 µM (active)
COc1ccc(Oc2c(C)oc3cc(OCC(=O)N4CCNC(=O)C4)ccc3c2=O)cc1 | -1.25% | –
COc1ccc(C2Cn3cnc(-c4nc(-c5ccc(OC)cc5OC)no4)c3CO2)cc1 (stereo not drawn) | 0.752% | –
COc1ccc2cc(C(=O)N3CCN(S(=O)(=O)c4ccccc4C(F)(F)F)CC3)c(C)nc2c1 | 16.8% | –
CCCCOCCCNC(=O)c1cccc(C#N)c1 | 8.27% | –
CC(C)NC(=O)c1cccc2c1CCCN2CC(=O)NCCc1ccccc1 | -6.04% | –
CC(C)CC(CC(C)C)=NNC(=O)COc1ccc(C#N)cc1 | -15.3% | –
Cc1nc2cnc(N3CCNCC3)nc2n(CCc2ccccc2)c1=O | 0% | –
Cc1nc(SC(C)C(=O)Nc2cccc(C#N)c2)n(CC(C)C)c1C (stereo not drawn) | 1.37% | –
Cc1oc(-c2ccc(OC(C)C)cc2)nc1CSc1nc2c(c(=O)[nH]1)CCC2 | -5.3% | –
CSc1ccc(/C=N/N2CCN(Cc3ccccc3Cl)CC2)cc1 | -1.35% | –
CC(C)N(C(=O)Cn1c(CN2CCOCC2)nc2ccccc21)c1ccccc1 | 11.2% | –
